This is a sample that favours compounds with a hit; in the whole collection about 1% have one here.
KCNH2 3.1 inh: KCNH2 3.1 (human) potassium channel inhibition. AID 720553. U2OS KCNH2 3.1, thallium flux FluxOr; stronger effect = lower value. activity change, % (tested at about 1.8 µM). actives 0.95% (n = 340,000);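 active = maximum activity change below -70%; inconclusive = maximum activity change from -70% to -50%; inactive = maximum activity change above -50%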;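 also: thallium influx rate constant from kinetic fluorescence after stimulation buffer; % is scaled to controls: 0 for no effect and ±100 for the full control effect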
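Channel expression came from 3.1 mutant virus (1.77 x 10^8 /mL) applied to suspended U2OS cells for 4 h. Flux was tracked with FluxOr dye plus Red40 quencher, and kinetic rate constants normalized to controls.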
KCNH2 WT inh: KCNH2 (human, wildtype) channel inhibition | Q12809 | U2OS, BacMam KCNH2, thallium flux FluxOr; stronger effect = lower value | activity change, % at 1.84 µM | actives 0.37% (n = 340,000);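 active = maximum activity change below -70%; inconclusive = maximum activity change between -70% and -50%; inactive = maximum activity change above -50%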; also: % is scaled to controls: 0 for no effect and ±100 for the full control effect
Target sequence (Q12809 whole entry, looked up): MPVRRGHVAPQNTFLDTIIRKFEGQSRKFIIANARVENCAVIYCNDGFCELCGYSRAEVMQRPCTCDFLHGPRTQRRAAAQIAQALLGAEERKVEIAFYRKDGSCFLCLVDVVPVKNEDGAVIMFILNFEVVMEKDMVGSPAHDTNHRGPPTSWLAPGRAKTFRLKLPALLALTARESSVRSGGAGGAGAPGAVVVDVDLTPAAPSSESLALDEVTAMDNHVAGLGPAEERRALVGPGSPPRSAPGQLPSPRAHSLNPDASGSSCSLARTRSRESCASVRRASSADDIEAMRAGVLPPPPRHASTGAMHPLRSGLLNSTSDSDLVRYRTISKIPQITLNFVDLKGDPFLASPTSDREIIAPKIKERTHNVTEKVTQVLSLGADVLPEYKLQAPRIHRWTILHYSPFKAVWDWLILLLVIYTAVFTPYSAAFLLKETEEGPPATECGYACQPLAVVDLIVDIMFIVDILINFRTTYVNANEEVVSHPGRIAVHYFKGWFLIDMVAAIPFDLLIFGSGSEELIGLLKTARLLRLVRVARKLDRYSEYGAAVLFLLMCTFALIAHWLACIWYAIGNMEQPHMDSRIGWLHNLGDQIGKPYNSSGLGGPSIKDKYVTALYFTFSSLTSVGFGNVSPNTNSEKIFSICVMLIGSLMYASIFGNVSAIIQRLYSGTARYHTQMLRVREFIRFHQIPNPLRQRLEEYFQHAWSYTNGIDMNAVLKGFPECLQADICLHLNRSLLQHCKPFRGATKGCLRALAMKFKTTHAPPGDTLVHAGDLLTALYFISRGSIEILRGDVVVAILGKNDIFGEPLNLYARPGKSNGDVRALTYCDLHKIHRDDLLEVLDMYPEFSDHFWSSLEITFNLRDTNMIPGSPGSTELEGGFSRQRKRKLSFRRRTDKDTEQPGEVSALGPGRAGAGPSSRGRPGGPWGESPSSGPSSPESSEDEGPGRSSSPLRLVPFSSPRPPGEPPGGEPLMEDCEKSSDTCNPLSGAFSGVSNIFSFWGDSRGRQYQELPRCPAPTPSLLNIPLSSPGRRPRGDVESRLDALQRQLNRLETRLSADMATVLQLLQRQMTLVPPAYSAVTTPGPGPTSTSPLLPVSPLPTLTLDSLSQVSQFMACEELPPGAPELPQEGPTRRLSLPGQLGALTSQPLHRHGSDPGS
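U2OS cells were transduced with wild-type KCNH2 virus (2.03 x 10^8 / mL) for 4 h at room temperature, then cultured overnight at 37 C. Thallium flux was read with FluxOr dye. Rate constants were normalized to DMSO controls.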
TRPML1 ag: human mucolipin-1 channel agonism. actives 0.12% (n = 410,000). Q9GZU1. TRPML1-expressing cells, Ca2+ dye fluorescence, FDSS. activation, % (test concentration not listed); in the data active = activation above about 50%; inconclusive = mostly about 30% to 49%; also: 0% is about no effect
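Cells: TRPML1-DL, 1X Tet inducer, ~16 h at 37 degrees C/5% CO2. Dye: ABD Ca8 no-wash + quencher, 45-90 min RT. Read: 10 s baseline, compound add, 110 s agonist phase; 54-4 EC80 (4uM final), 110 s antagonist phase.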
TRPML1 inh: human mucolipin-1 channel inhibition; TRPML1-inducible cells, Ca2+ dye fluorescence, FDSS; stronger effect = lower value; inhibition of EC80 agonist-evoked calcium signal; actives 0.02% (n = 390,000); Q9GZU1; activity change, negative = inhibition, % (no concentration beside the values); in the data active = activity change below about -50%; inconclusive = between about -30% and that limit;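 also: stimulus is agonist 54-4 at its EC80 concentration; % is scaled to controls: 0 for no effect and ±100 for the full control effect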
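Calcium fluorescence in TRPML1-DL cells induced overnight with Tet: a 110 s read after compound pin addition, then a 110 s antagonist read after challenge with 54-4 at 4 uM final (EC80).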
GRP78 ERSR act: ER stress response induction in glioma; U87-MG GRP78 promoter luciferase reporter, 16 h; Potency, µM, for the others: at the highest dose activation, hits mostly activators; actives 0.02% (n = 420,000); AID 602332; active = well fitted activation curve with a large enough effect; inconclusive = small, poorly fitted or top-dose-only effect; inactive = no such curve, though single readings can be large or run the other way; also: potency is read from the fitted curve at half-maximal effect; series mostly up to about 76 µM; % of control where 0% means no effect; nearly all actives have a fitted effect of over 35% in size
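ERSR induction read as luciferase luminescence (Bright-Glo, 10 min at room temperature) in stably transfected human U87-MG glioma cells exposed to compounds for 16 h, using GRP78 as sensor.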
PTAP TSG101 blk: blocks PTAP/TSG101 interaction to inhibit HIV-1 budding; Fluorescence polarization, FITC-PTAP peptide / Tsg101 binding; Potency, µM (series often up to 115 µM), without a hit: at the top dose activity change, negative = inhibition, most hits filed as inhibitors; AID 493005; 340,000 tested, under 10 active; active = well fitted inhibition curve with a large enough effect in the main read-out, with a control signal flat, not every such curve was filed as active; inconclusive = small, poorly fitted or top-dose-only effect, or effect the other way, or a change in a side signal; inactive = no such curve, though single readings can be large or run the other way; also: potency is read from the fitted curve at half-maximal effect; % of control where 0% means no effect
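Fluorescence anisotropy tracks displacement of a FITC-tagged PTAP peptide (50 nM) from the Tsg101 binding domain (10 uM), following a 20 min room-temperature incubation at pH 7.5.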
The depositor's hits bear a star; ? = inconclusive; · = not tested or not shown; + = active, no number.

SMILES	KCNH2 3.1 inh	KCNH2 WT inh	TRPML1 ag	TRPML1 inh	GRP78 ERSR act	PTAP TSG101 blk
O=C(CN1CCN(CC(=O)Nc2ccc(OCc3ccccc3)cc2)CC1)Nc1ccc(F)cc1	-94.5*	-102.6*	-0.6	-4.4	-1.6%	·
COc1cccc(-c2ccc(NC(=O)C3CCCN(Cc4ccco4)C3)cc2)c1 (stereo not drawn)	-6.4	6.4	-0.2	-0.3	5.4%	0.1%
CCOc1ccc(C(=O)C(C)OC(=O)Cn2[nH]c(=O)c3ccccc3c2=O)cc1 (stereo not drawn)	-73.2*	5.0	-0.5	2.8	-4.1%	-1.9%
COC(=O)c1ccc(C(=O)NCC2Cc3cccc(-c4ccc(C(=O)OC)cn4)c3O2)cc1 (stereo not drawn)	·	·	·	·	-1.3%	·
COc1ccccc1CCNc1ncnc2sc(C(=O)N3CCCN(C=O)CC3)c(C)c12	·	·	·	·	-1.8%	·
Cc1nn2c(N3CCN(CCO)CC3)c3c(nc2c1-c1ccccc1)CCCC3	-94.3*	1.8	1.0	-9.9	-1.6%	-2.4%
COc1ccc2c(c1)C(=O)N1[C@H]3c4cc(OC)ccc4OC[C@@H]3[C@H](c3ccccc3)[C@]1(C)C(=O)N2	5.5	1.2	0.4	5.7	-5.1%	0.1%
O=C(O)c1ccccc1NN=Cc1ccccc1	-76.8*	2.2	-1.3	-7.0	1.5%	-0.7%
O=C(COC(=O)/C=C/c1ccc(OC(F)F)cc1)NCc1cccs1	-2.0	23.9	0.7	-3.7	-3.9%	-3.3%
CCOC(=O)c1c(-c2ccc(C)cc2)csc1NC(=O)c1cc2ccccc2oc1=O	-121.7*	0.2	-1.1	-2.3	5.4%	-5.5%
COc1ccc(C(=O)Oc2ccc(C(=S)N3CCOCC3)cc2)cc1	-5.9	1.5	0.5	-0.3	-1.6%	-5.5%
Cc1nc(C)c(CC(=O)N2CCOc3ccc(CN4CCN(c5ccccn5)CC4)cc3C2)s1	·	·	·	·	-4.6%	·
O=C(Nc1ccn(CCCN2CCN(c3ccccc3)CC2)c(=O)n1)OCc1ccccc1	-72.1*	42.4	·	·	-4.5%	·
O=C(Cc1ccc(Cl)cc1)Nc1ccc(CN2CCCCC2)cc1	-70.1*	21.1	5.5	2.3	6.9%	-1.8%
C=CS(=O)(=O)O	·	·	·	·	-4.4%	·
O=C(NC1CCN(C(=O)Nc2cccc(Cl)c2)CC1)C1CCCCC1	-72.8*	-8.6	-0.2	-3.6	-5.3%	-3.3%
COCc1ccc(CN2CCOc3c(cc(-c4cc(C)c5cccc(OC)c5n4)cc3OC)C2)o1	·	·	·	·	-4.8%	·
Cc1ccc(/C=N/n2c(-c3cccnc3)n[nH]c2=S)s1	3.9	5.4	0.3	-22.1	0.2%	-1.6%
CCOC(=O)C1(CCc2ccccc2)CCN(Cc2ccc(C(=O)OC)cc2)CC1	-113.8*	-107.8*	1.9	37.9	0.1%	1.2%
COc1ccc(OCCN2CCN(C(=O)c3ccc(OC)cc3)CC2)cc1	-48.2	1.9	-0.5	7.9	-3.4%	-0.5%
O=C(c1cc(COc2c(F)cccc2F)on1)N1CCN(C2CCCCC2)CC1	-81.2*	26.4	0.4	-1.5	-3.3%	-2.1%
Cc1ccccc1-c1nc(SCc2cccnc2)c2c(=O)n(C)c(=O)n(C)c2n1	-4.9	-255.7*	-0.9	1.9	-4.7%	-0.2%
O=C(c1cnccn1)N1CCC2(CCCN(C(c3ccccc3)c3ccccc3)C2)CC1	·	·	·	·	44.7µM*	·
Cc1cc(OCC(=O)Nc2ccc(CN3CCCCC3)cc2)ccc1Cl	-85.6*	12.6	1.5	16.9	-2.6%	0.1%
C/C(=N\Nc1ncnc2sc(C)c(C)c12)c1ccccn1	-7.7	-73.0*	58.2*	-24.4	5.3%	0.5%
SMILES	KCNH2 3.1 inh	KCNH2 WT inh	TRPML1 ag	TRPML1 inh	GRP78 ERSR act	PTAP TSG101 blk
CC(=O)c1ccccc1OCC(O)CN1CCN(C(c2ccccc2)c2ccccc2)CC1 (stereo not drawn)	-84.8*	-74.3*	1.1	-0.4	6.2%	-2.3%
CSc1nc2ccc(Br)cc2[nH]1	-72.2*	1.3	-1.1	6.4	2.3%	-5.4%
CCOc1cc(S(=O)(=O)N2CCN(S(=O)(=O)CC)CC2)c(OCC)cc1-n1cnnn1	-15.1	-2.2	-0.4	-14.0	-6.2%	-1.5%
CCOc1cccc2sc(N(CCCN(C)C)C(=O)c3ccc(S(=O)(=O)N(C)c4ccccc4)cc3)nc12	-85.2*	-106.4*	0.2	-11.0	-3.3%	-1.1%
COC(=O)c1ccc(CN2CCOc3ccc(C(O)c4cccnc4)cc3C2)cc1 (stereo not drawn)	·	·	·	·	-2.8%	·
Cc1cc(C(=O)Nc2cccc(-c3nc(CNC(=O)c4sc(C)nc4C)c(C)o3)c2)c(C)o1	·	·	·	·	-3.4%	·
O=C(c1ccco1)N1CCN(Cc2ccc(Cl)cc2)CC1	31.2	-9.7	1.1	0.3	1.9%	0.7%
CS(=O)(=O)c1ccc(Cl)c(NC(=O)CSc2nc3ccccc3c(=O)n2Cc2ccco2)c1	-97.6*	-13.4	0.6	-5.2	-4.1%	-0.6%
CC(CN1CCOCC1)OC(=O)c1ccc2c(c1)OCCO2 (stereo not drawn)	19.7	-261.6*	-0.7	11.9	-8.3%	-4.1%
COc1ccc(C2=NOC(Cn3nc(C(=O)NCc4ccc(C)cc4)cc3-c3ccccc3)C2)cc1 (stereo not drawn)	-12.1	-1.4	-0.7	36.0	-2.5%	0.0%
Nn1c(-c2ccccn2)nnc1-c1ccccn1	7.7	1.5	0.1	-7.8	-3.2%	-1.1%
Cc1cc(-c2ccnc(-n3ncc(C(=O)N(C)CC(O)c4ccccc4)c3C)n2)c(C)s1 (stereo not drawn)	·	·	·	·	3.0%	·
COc1ccc(CCNC(=O)C2CCN(S(=O)(=O)N3CCC4(CC3)OCCO4)CC2)cc1OC	-3.3	-3.7	0.6	-10.1	-3.5%	-0.6%
COc1ccccc1C1CN(CC(=O)N2CCC(C(O)c3ccccn3)CC2)Cc2ccccc2O1 (stereo not drawn)	·	·	·	·	-2.3%	·
O=C(CCCCCn1nnc2ccccc2c1=O)N[C@H](C(=O)O)c1ccccc1	3.8	-7.6	-0.7	-6.7	-4.6%	-1.6%
COc1ccc(/C=N/Nc2nc(NCc3ccco3)nc(Nc3ccc(OC)cc3)n2)cc1	-92.8*	-4.1	2.1	-4.2	0.0%	1.3%
Cc1nc(NCc2ccc3nsnc3c2)sc1-c1ccn(C)n1	·	·	·	·	2.5%	·
CC[n+]1c(/C=C/c2ccc(N(C)C)cc2)ccc2ccccc21	-2.0	18.9	-0.3	8.1	-10.0%	-2.6%
Cc1cccc(C)c1NC(=O)CNC(=O)Cc1c[nH]c2ccccc12	5.0	-106.0*	1.0	-11.7	-4.8%	3.3%
